Experimental data published in PubChem BioAssay.
Activity calls are given as the source filed them.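 Rule for the calls: active = compounds whose cell count with miR-34 switched on is under 0.7 times the count with it off; inactive = the rest.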

Assay: viability loss with induced miR-34 in A549 – imaging, A549 dox-inducible miR-34, nuclei and caspase counts, primary screen (AID 1347080); note: test concentration not given here
Details: A549 miR-34 inducible, Hoechst nuclei count, 48 h
[1] = stronger effect = lower value, cell number ratio, induced over uninduced
[2] = measured here: relative caspase fold change +Dox/-Dox
[3] = measured here: total cells with miR-34 induction, stronger effect = lower value
[4] = measured here: total cells without miR-34 induction

CCCC[C@H](C)C[C@H](O)/C=C/[C@H]1[C@H](O)CC(=O)[C@@H]1CCCCC(CC(=O)O)OC (some centres undefined)
fold change [1]: 0.949 (inactive)
fold change [2]: 0.824
cell count [3]: 5200
cell count [4]: 5480

C[n+]1ccc(/C=C/c2c[nH]c3ccccc23)cc1
fold change [1]: 1.05 (inactive)
fold change [2]: 1.99
cell count [3]: 1600
cell count [4]: 1530

CCCCC[C@H](O)/C=C/[C@@H]1c2cc(CCCCC(=O)O)n(-c3ccccc3)c2C[C@H]1O
fold change [1]: 0.958 (inactive)
fold change [2]: 1.14
cell count [3]: 6340
cell count [4]: 6620

CCCCCCCC/C=C\CCCCCCCC(=O)NCC
fold change [1]: 1.03 (inactive)
fold change [2]: 0.997
cell count [3]: 6050
cell count [4]: 5880

CC(C)CC[C@@H](O)[C@@H](C)C1CCC2C3CC=C4C[C@@H](O)CC[C@]4(C)C3CC[C@@]21C (some centres undefined)
fold change [1]: 0.933 (inactive)
fold change [2]: 1.03
cell count [3]: 5170
cell count [4]: 5530

CCCCCC(=O)CC[C@H]1C(=O)C[C@H](O)[C@@H]1C/C=C\CCCC(=O)O
fold change [1]: 1.27 (inactive)
fold change [2]: 1.09
cell count [3]: 6060
cell count [4]: 4770

CCCCC(C)(C)[C@H](O)/C=C/[C@@H]1[C@@H](C/C=C\CCCC(=O)O)[C@H](O)C[C@H]1O
fold change [1]: 0.901 (inactive)
fold change [2]: 1.73
cell count [3]: 5660
cell count [4]: 6290

CCCCC[C@H](O)/C=C/[C@@H]1[C@@H](C/C=C\CCCCO)[C@@H](O)C[C@H]1O
fold change [1]: 0.871 (inactive)
fold change [2]: 1.35
cell count [3]: 5490
cell count [4]: 6300

CCCCC/C=C\CCCC/C=C\C/C=C\CCCC(=O)O
fold change [1]: 0.917 (inactive)
fold change [2]: 0.462
cell count [3]: 5360
cell count [4]: 5850

CCCCCCCC/C=C\CCCCCCCC(=O)Nc1c(C(C)C)cccc1C(C)C
fold change [1]: 0.999 (inactive)
fold change [2]: 0.853
cell count [3]: 5690
cell count [4]: 5700

CCCCC/C=C\C/C=C\CCCCCCCC(=O)OC(CO)CO
fold change [1]: 0.978 (inactive)
fold change [2]: 0.884
cell count [3]: 5470
cell count [4]: 5600

O=C(O)CCC/C=C\C[C@@H]1[C@@H](/C=C/[C@H](O)CCc2ccccc2)[C@H](O)C[C@@H]1O
fold change [1]: 0.915 (inactive)
fold change [2]: 1.56
cell count [3]: 5340
cell count [4]: 5830

O=C(O)CCC/C=C\CC1C(=O)C[C@@H](O)[C@@H]1/C=C/[C@@H](O)COc1ccccc1 (some centres undefined)
fold change [1]: 0.868 (inactive)
fold change [2]: 1.75
cell count [3]: 5400
cell count [4]: 6220

CCCCC/C=C\C/C=C\CCCCCCCC(=O)OCC(COC(=O)CCCCCCCCCCCCCCC)OC(=O)CCCCCCC/C=C\CCCCCCCC (centres undefined)
fold change [1]: 1.03 (inactive)
fold change [2]: 0.903
cell count [3]: 5950
cell count [4]: 5790

CCCCC/C=C\C/C=C\C/C=C\C/C=C\CCCC(=O)C(F)(F)F
fold change [1]: 0.997 (inactive)
fold change [2]: 0.841
cell count [3]: 5370
cell count [4]: 5390

CCCCCCCCCCCCCCCCC(=O)NCCO
fold change [1]: 1.04 (inactive)
fold change [2]: 0.673
cell count [3]: 6030
cell count [4]: 5800

CC(=O)OCOC(c1ccc2ccccc2c1)P(=O)(OCOC(C)=O)OCOC(C)=O (centres undefined)
fold change [1]: 1.11 (inactive)
fold change [2]: 0.941
cell count [3]: 3180
cell count [4]: 2860

C/C=C/C(=O)O[C@H](COCCCCCCCCCCCCCCCC)COP(=O)([O-])OCC[N+](C)(C)C
fold change [1]: 0.851 (inactive)
fold change [2]: 1.03
cell count [3]: 4860
cell count [4]: 5710

O=C(/C=C/c1cccc(C(=O)NO)c1)NO
fold change [1]: 0.962 (inactive)
fold change [2]: 1.09
cell count [3]: 4750
cell count [4]: 4940

CCCCCCCC/C=C\CCCCCCCC(=O)NCC(=O)O
fold change [1]: 1.05 (inactive)
fold change [2]: 0.739
cell count [3]: 6150
cell count [4]: 5840

Cc1c(C)c2c(c(C)c1O)CCC(C)(CCCC(C)C(=O)O)O2 (centres undefined)
fold change [1]: 0.962 (inactive)
fold change [2]: 0.303
cell count [3]: 5890
cell count [4]: 6120

O=C(O)CCC/C=C\C[C@H]1[C@@H](/C=C/[C@@H](O)CCc2ccccc2)[C@H](O)C[C@@H]1O
fold change [1]: 0.9 (inactive)
fold change [2]: 0.837
cell count [3]: 5490
cell count [4]: 6100

CC#CCC(C)[C@@H](O)/C=C/[C@@H]1[C@H]2C/C(=C/CCCC(=O)O)C[C@H]2C[C@H]1O (some centres undefined)
fold change [1]: 0.965 (inactive)
fold change [2]: 2.36
cell count [3]: 5460
cell count [4]: 5660

O=C(O)CCC/C=C\C[C@H]1C(=O)C=C[C@@H]1/C=C/[C@@H](O)CCc1ccccc1
fold change [1]: 0.944 (inactive)
fold change [2]: 0.959
cell count [3]: 5880
cell count [4]: 6220

CCCCC(C)(C)[C@H](O)/C=C/[C@H]1[C@H](O)CC(=O)[C@@H]1CC(=O)CCCCC(=O)O
fold change [1]: 0.919 (inactive)
fold change [2]: 1.32
cell count [3]: 5680
cell count [4]: 6180

CCCCC/C=C\C/C=C\CC/C=C\CCCC(=O)OCC
fold change [1]: 1.04 (inactive)
fold change [2]: 1.09
cell count [3]: 5570
cell count [4]: 5390

CCCCCCCCCCCCCCCC(=O)NCCS(=O)(=O)O
fold change [1]: 1.07 (inactive)
fold change [2]: 0.86
cell count [3]: 6370
cell count [4]: 5950

CCCCCCCCCCCCCC(=O)OCC
fold change [1]: 1.01 (inactive)
fold change [2]: 1.49
cell count [3]: 5310
cell count [4]: 5240

COc1ccc(/C=C/C(=O)CC(=O)/C=C/c2cccc(O)c2OC)cc1O
fold change [1]: 0.925 (inactive)
fold change [2]: 1.39
cell count [3]: 3510
cell count [4]: 3790

CCCCC1C(=O)CC[C@H]2[C@@H]1CC(=O)[C@@H]2C/C=C\CCCC(=O)O (some centres undefined)
fold change [1]: 1.07 (inactive)
fold change [2]: 1.48
cell count [3]: 5940
cell count [4]: 5580

O=C(CCCCCc1ccccc1)c1nc2ncccc2o1
fold change [1]: 1.06 (inactive)
fold change [2]: 0.866
cell count [3]: 5480
cell count [4]: 5190
